# In all, about 310,000 compounds went through this assay and about 14,000 (4.5%) showed an effect of 50% or more. The effect is printed as a negative number. Shown is part of a subset that was picked to be rich in strong results.
# Target: human ether-à-go-go-related gene (hERG) potassium channel (human, UniProt Q12809)
# Experiment: primary screen, population patch clamp on CHO cells stably expressing hERG; higher = less effect of the substance
# 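Also: peak tail current of the secondary pulse compared with the same well before compound.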
# Chain of human ether-à-go-go-related gene (hERG) potassium channel (Q12809 whole entry, looked up): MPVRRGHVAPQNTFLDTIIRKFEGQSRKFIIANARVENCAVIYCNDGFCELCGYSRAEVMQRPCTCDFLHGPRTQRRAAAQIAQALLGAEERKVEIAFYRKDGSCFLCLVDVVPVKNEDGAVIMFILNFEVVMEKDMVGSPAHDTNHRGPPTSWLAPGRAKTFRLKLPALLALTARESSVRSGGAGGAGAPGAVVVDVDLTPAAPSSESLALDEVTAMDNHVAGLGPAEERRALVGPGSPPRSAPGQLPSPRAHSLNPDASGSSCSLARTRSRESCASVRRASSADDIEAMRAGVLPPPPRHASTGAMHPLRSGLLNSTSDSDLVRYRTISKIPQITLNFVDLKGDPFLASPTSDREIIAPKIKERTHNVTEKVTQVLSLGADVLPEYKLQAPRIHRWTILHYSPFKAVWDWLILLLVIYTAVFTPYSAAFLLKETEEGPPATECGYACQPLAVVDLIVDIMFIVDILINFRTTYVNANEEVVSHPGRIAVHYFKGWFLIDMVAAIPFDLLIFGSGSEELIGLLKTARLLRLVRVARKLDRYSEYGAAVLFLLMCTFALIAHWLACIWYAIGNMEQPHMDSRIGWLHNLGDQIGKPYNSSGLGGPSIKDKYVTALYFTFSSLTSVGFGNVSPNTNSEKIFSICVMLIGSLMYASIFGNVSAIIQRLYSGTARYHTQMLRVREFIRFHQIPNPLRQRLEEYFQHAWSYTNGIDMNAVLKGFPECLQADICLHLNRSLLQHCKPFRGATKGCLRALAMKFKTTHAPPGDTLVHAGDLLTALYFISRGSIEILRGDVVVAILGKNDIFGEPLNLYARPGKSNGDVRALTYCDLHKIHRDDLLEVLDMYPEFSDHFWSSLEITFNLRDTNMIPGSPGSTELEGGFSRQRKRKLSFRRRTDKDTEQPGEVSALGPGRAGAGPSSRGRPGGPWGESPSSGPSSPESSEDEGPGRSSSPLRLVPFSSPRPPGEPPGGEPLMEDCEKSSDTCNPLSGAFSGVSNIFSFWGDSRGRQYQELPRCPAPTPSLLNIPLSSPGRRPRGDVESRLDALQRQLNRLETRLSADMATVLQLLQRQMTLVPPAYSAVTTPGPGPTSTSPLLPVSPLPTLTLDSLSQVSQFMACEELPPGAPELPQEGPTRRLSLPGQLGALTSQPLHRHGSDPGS
row,SMILES,"hERG current change (%, negative = inhibition) at 10uM"
1,COc1ccc(CN2CCNCC2)cc1.Cl,21.6%
2,CCC(=O)N1CCN(c2ccccc2NC(=O)COc2ccccc2Cl)CC1,-42.2%
3,CCc1ccccc1N(CC(=O)NCc1ccco1)C(=O)CCC(=O)Nc1nccs1,0.493%
4,COc1ccc2cc(C(=O)C3CCCN(C(=O)c4cccnc4)C3)ccc2c1 (stereo not shown),-25.1%
5,Cc1ccc(CN2C(=O)[C@@H]3Cc4c([nH]c5ccccc45)C(C)(C)N3C2=O)cc1,7.62%
6,CCOC(=O)c1c(-c2ccc(-c3ccccc3)cc2)csc1NC(=O)CCN1CCOCC1,13.8%
7,O=C(Nc1oc2ccccc2c(=O)c1-c1ccc(Cl)cc1)c1ccco1,-20.4%
8,COc1cc(CN2CCN(CC#Cc3ccccc3)CC2CCO)cc(OC)c1 (stereo not shown),-1.09%
9,Cc1c(Cl)cccc1NC(=S)NCc1ccco1,4.12%
10,Cc1ccc(C(CC(=O)N2CCCCC2)c2ccccc2)c(O)c1C (stereo not shown),-22.1%
11,CCC(C)n1c(-c2ccco2)nc2nc3ccccc3nc21 (stereo not shown),-3.86%
12,Cl.O=C(CCN1CCc2ccccc2C1)c1ccc2c(c1)OCCO2,-32.2%
13,O=C(COc1cccc(-n2cnnn2)c1)Nc1ccccc1,-26.4%
14,O=C(COc1ccccc1Br)N1CCN(C(=O)c2ccco2)CC1,-31.3%
15,COc1ccc2c(c1)nc(SCC(O)c1ccccc1)n2C (stereo not shown),-60.2%
16,Cc1c(C(=O)N/N=C/c2ccccn2)nnn1-c1nonc1N,-15.6%
17,COc1ccc(/C=N\NC(=O)c2ccccc2F)cc1COc1ccc(F)cc1,27.1%
18,O=C(c1sc2ccccc2c1Cl)N1CCN(CCc2ccccn2)CC1,-60.5%
19,Cl.OC(CNCc1ccc(-c2ccccc2)cc1)c1ccccc1 (stereo not shown),-16.1%
20,CC(C)(C)C(=O)Oc1ccc2cc(-c3ccc4ccccc4n3)c(=O)oc2c1,-10.5%
21,COc1ccc(CNc2ccc3c(c2)ncn3C)cc1OC,15.8%
22,COc1ccc(C(=O)ON=C2CCN(c3ccc([N+](=O)[O-])cc3)CC2)cc1,-68.5%

row,SMILES,"hERG current change (%, negative = inhibition) at 10uM"
1,CS(=O)(=O)Nc1ccc(C(=O)Nc2ccc(S(=O)(=O)N3CCCCC3)cc2)cc1,-13.8%
2,CCOc1ccc(CN2CCCC(CO)(Cc3ccc(F)cc3)C2)cc1 (stereo not shown),-62%
3,COc1ccccc1CNC(=O)CN1CCC(n2cnc3cc(F)ccc32)CC1,-66%
4,CC(C(=O)N1CCN(c2ccccc2)CC1)c1ccc([N+](=O)[O-])cc1 (stereo not shown),-42.7%
5,O=C(Nc1ccc(Oc2ccccc2)nc1)C1CCN(Cc2ccccc2)CC1,-54.9%
6,CCCC(C)NC(=O)COC(=O)c1ccc(Cl)c(S(N)(=O)=O)c1 (stereo not shown),8.02%
7,COc1cc(NC(=O)CC(C)n2ccnc2)cc(OC)c1 (stereo not shown),10.7%
8,CCCn1c(NC(=O)C2CCN(C(=O)c3ccccc3C)CC2)nc2ccccc21,-16%
9,COc1cc(/C=N/Nc2ccc(F)cc2F)cc(OC)c1O,-2.17%
10,COC(=O)c1ccc(OC)c(-c2c(OC)cc(OC)cc2OC)c1,-1.49%
11,CC1(C)CN(c2ccc(N3CC(C)(C)C3=O)cc2)C1=O,4.66%
12,O=C(NC1CCCCC1)C(c1ccc(F)cc1)N(C(=O)c1csnn1)C1CC1 (stereo not shown),13.2%
13,CCc1ccc(OCC(=O)Nc2ccc(S(=O)(=O)N3CCCC3)cc2)c(Br)c1,-4.25%
14,CCN(CC)CCCn1c2c(c(SCC(=O)Nc3ccc4c(c3)OCCO4)nc1=O)CCC2,-43.4%
15,CC1=C(c2ccccc2)[N+](=O)C2(CCCC2)N1[O-],10.3%
16,Cc1ccc(C)c(CN2C(=O)CSc3ccc(C(=O)N4CCCC4)cc32)c1,-17%
17,COc1ccc(C(NC(=O)CNC(C)=O)C(=O)Nc2ccc(C(C)C)cc2)cc1 (stereo not shown),-5.76%
18,O=C(CCN1C(=O)/C(=C/c2ccc(F)cc2)SC1=S)Nc1cc([N+](=O)[O-])ccc1O,15%
19,O=C1C2CCCCN2C(=O)N1CCN1CCN(c2ccc([N+](=O)[O-])cc2)CC1 (stereo not shown),-71.5%
20,C(=C\c1ccccc1)/CSc1nnc(-c2ccccc2)n1Cc1ccco1,-74.7%
21,O=C(NC(CC(=O)N1CCCC(C(F)(F)F)C1)c1ccccc1)c1ccccc1Cl (stereo not shown),-8.81%

# — publication PMC4336329 (PLoS ONE, 2015)
